Screening results from PubChem BioAssay.
Shown are actives, neighbours in structure and some others; about 3.4% of the full set was active somewhere.
MEKK3 PB1 HTS: raises or lowers MEK5 binding to the human MEKK3 PB1 domain. binding response (% of control), % at 10 µM. bead-based flow cytometry, Alexa488-MEK5 binding to MEKK3; actives lie on both sides; 0 = blocked by unlabeled MEK5, 100 = vehicle. 290,000 tested, 1.4% active. Q99759. AID 1529;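 active means binding response more than 3 SD above or below the average of its plate-row segment, actives on both sides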;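 further: Alexa488 bead fluorescence after subtracting the streptavidin-only scavenger bead signal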
Target sequence (Q99759 whole entry, looked up, the tested form may be a part): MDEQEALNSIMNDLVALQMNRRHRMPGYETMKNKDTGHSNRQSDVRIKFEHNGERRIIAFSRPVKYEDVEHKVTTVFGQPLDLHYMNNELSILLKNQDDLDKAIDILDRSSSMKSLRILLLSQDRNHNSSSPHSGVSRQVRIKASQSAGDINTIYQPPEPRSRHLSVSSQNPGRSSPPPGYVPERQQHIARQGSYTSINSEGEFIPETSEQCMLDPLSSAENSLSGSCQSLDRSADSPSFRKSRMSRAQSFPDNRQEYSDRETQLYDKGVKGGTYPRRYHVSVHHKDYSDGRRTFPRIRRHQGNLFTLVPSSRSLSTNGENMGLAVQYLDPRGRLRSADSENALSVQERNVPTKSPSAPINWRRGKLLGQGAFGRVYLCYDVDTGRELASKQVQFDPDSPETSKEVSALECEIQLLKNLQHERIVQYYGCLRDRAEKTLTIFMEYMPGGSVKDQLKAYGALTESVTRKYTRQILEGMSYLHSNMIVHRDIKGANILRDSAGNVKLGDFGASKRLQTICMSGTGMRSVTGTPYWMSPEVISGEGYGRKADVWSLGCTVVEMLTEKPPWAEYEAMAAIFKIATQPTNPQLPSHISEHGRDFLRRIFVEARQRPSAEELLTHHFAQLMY
TMEM16A act: activators or potentiators of mouse TMEM16A chloride channel. HEK293 TMEM16A/YFP-H148Q/I152L, iodide quench fluorescence; active compounds read low. B-score at 10 µM. 340,000 tested, 0.3% active;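 active means fluorescence-ratio B-score plate-corrected deviation score at least 3 library SD below zero, with starting fluorescence score within 5 deviations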;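 further: channel opened by trigger with iodide after compound preincubation; score built on the fluorescence ratio of max minus min over baseline; more negative score means more quench and so TMEM16A activation or potentiation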
ANO1 block: mouse TMEM16A channel inhibition, primary screen; Q8BHY3; HEK293 TMEM16A/YFP iodide influx fluorescence, ionomycin; normalized B-score (activity score, 25-100; higher = stronger inhibition) at 10 µM; 310,000 tested, 1.2% active; AID 588511;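 active means ratio plate-corrected score three or more library SD toward inhibition, starting fluorescence score within five deviations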;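 further: score derived from kinetic fluorescence span divided by baseline fluorescence per well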
NTR1 agonist: activates human neurotensin receptor 1. 330,000 tested, 0.17% active. NTR1-U2OS beta-arrestin-GFP spot imaging, agonist mode. P30989. AID 493036. activation, % at 20 µM;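 active means activation at or above 40% of the spot to cytoplasm intensity ratio, with at least 20 cells analyzed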;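 further: 0% = DMSO without peptide and 100% = 100 nM NTR1 peptide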
MEKK2 mut-MEK5: signal of MEK5 binding to mutant human MEKK2 PB1 domain | bead flow cytometry, Alexa488-MEK5 binding to MEKK2 mutant | percent response, % at 10 µM | 290,000 tested, 0.35% active | AID 1530; in the data active means percent response above about 24%, passing the limit was not always enough
MEKK2 WT-MEK5: raises or lowers MEK5 binding to wildtype human MEKK2 PB1 domain; Q9Y2U5; bead flow cytometry, Alexa488-MEK5 binding to MEKK2 WT; actives lie on both sides; binding response (% of control), % at 10 µM; 290,000 tested, 1.1% active; AID 1531; in the data active means binding response below about 67% or above about 130%
TMEM16A reconf: TMEM16A (mouse) chloride channel inhibition, re-confirmation; shares compounds with ANO1 block; AID 652189; inhibition, % at 10 µM; 2,300 tested, 39% active; HEK293 TMEM16A/YFP-H148Q, iodide quench fluorescence; ionomycin added to raise cell calcium;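 active means mean duplicate percent inhibition, scaled so buffer wells are 0 and the reference blocker 100, over three buffer SD above buffer mean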
HEK293 Ca mobil: alters calcium mobilization in TMEM16A HEK293 cells, counter-screen; shares compounds with ANO1 block; TMEM16A/YFP HEK293, Fluo4 calcium mobilization; calcium response (% of ionomycin), % at 10 µM; 2,300 tested, 2% active;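 active means duplicate-averaged calcium signal over 20% of the ionomycin maximum, relative to buffer baseline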;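 further: each well's signal is peak minus trough fluorescence divided by its pre-addition baseline; 0% = buffer wells and 100% = ionomycin wells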
YFP-HEK293 quench: counter-screen for TMEM16A inhibitors: effect in parental YFP-HEK293 cells; AID 652233; shares compounds with ANO1 block; YFP ratio F(max-min)/F0 at 10 µM; iodide YFP quench, ionomycin; 2,300 tested, under 10 active;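 active means yellow fluorescent protein signal ratio exceeding the buffer control mean by over 5 SD of those controls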;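 further: ratio is mean of duplicate wells from kinetic YFP trace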
ClC-1 inh: rat ClC-1 inhibition, TMEM16A specificity screen | shares compounds with ANO1 block | CHO ClC-1-YFP, iodide influx fluorescence quench; iodide control reads 0, buffer control 100 | ratio percent, % at 10 µM | 2,300 tested, under 10 active;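 active means duplicate-mean ratio percent above the mean of iodide-only control wells, which defines zero, plus 5 of their SD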;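 further: higher percent means stronger block of ClC-1 iodide influx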
* marks the source's active call; other numbers are inactive results; i = inactive; . = not tested or not shown.

SMILES	MEKK3 PB1 HTS	TMEM16A act	ANO1 block	NTR1 agonist	MEKK2 mut-MEK5	MEKK2 WT-MEK5	TMEM16A reconf	HEK293 Ca mobil	YFP-HEK293 quench	ClC-1 inh
Cc1ccc(C(=O)C[n+]2ccc(Cc3ccccc3)cc2)cc1	104	i	i	-2	2	106	.	.	.	.
c1ccc2c(c1)OCC(CNc1ncnc3sccc13)O2 (stereo unspecified)	97	i	25*	.	11	118	i	i	-1.3	-24
NC(=O)c1nn(-c2ccccc2)nc1NC(=O)CN1CCCC1	106	i	i	-2	-1	102	.	.	.	.
O=C(Cc1nc2ccccc2[nH]1)c1ccc(Cl)cc1	104	i	i	5	-2	99	.	.	.	.
CSc1nc(N(C)C)nc(N2CC(=O)N(CCNS(=O)(=O)c3ccc(C)cc3)C2=N)n1	124	i	i	9	0	106	.	.	.	.
CSCC[C@H](NC(=O)N1CCn2c1nc1ccccc12)C(=O)NCc1ccco1	97	i	i	1	-3	98	.	.	.	.
O=C(Nc1cccnc1)c1ccc(Cl)c(S(=O)(=O)N2CCCCCC2)c1	105	i	25*	3	5	102	30%*	i	-1.1	-14
CCc1nc2c(s1)CCc1onc(-c3ccc(Cl)cc3)c1-2	.	i	i	6	.	.	.	.	.	.
CC(OC(=O)CCc1nc2ccccc2c(=O)[nH]1)C(=O)c1ccc(C(C)(C)C)cc1 (stereo unspecified)	94	i	100*	15	-2	92	28%*	i	-1	-24
O=C(NCc1ccccc1CN1CCCC1)c1cccc(S(=O)(=O)N2CCOCC2)c1	.	i	.	2	.	.	.	.	.	.
COc1ccc(CC(=O)NNc2ncnc3c2cnn3-c2ccc(C)cc2)cc1	96	i	i	0	0	95	.	.	.	.
Cn1c2c(c(=O)n(C)c1=O)C(C(F)(F)F)(C(F)(F)F)N=C(c1ccc(Cl)cc1)N2	99	i	100*	2	0	101	42%*	i	-1	-32
CCOc1cc(S(=O)(=O)NCc2ccccn2)c(C)cc1C	.	.	100*	-1	.	.	i	i	-1.2	-6
CCOc1ccc(NC(=O)COC(=O)c2ncc(Cl)c(Cl)c2Cl)cc1	104	i	i	0	-1	104	.	.	.	.
c1ccc(-c2nc(CSc3nnc(-c4cccs4)o3)cs2)cc1	104	i	100*	3	1	96	i	i	-1.2	-4
CC1CN(C(=O)CCC(=O)NCc2ccc(Cl)cc2)c2ccccc2O1 (stereo unspecified)	102	i	i	-1	4	101	.	.	.	.
O=S(=O)(Nc1ccc(S(=O)(=O)N2CCCCC2)cc1)c1ccc(Br)s1	106	i	25*	1	3	101	i	i	-0.95	-4
C=CCN(CC=C)C(=S)NC(=O)c1ccc(C)c(Br)c1	100	i	i	5	2	101	.	.	.	.
Cc1cc(C)cc(OCC(=O)OC(C)C(=O)Nc2ccc(Cl)cn2)c1 (stereo unspecified)	.	i	i	0	.	.	.	.	.	.
Clc1ccc2[nH]c3c(N4CCC5(CC4)OCCO5)ncnc3c2c1	113	.	100*	1	19	117	44%*	i	-0.86	-30
O=C(Nc1cc([N+](=O)[O-])ccc1Cl)C(Sc1ccccc1)c1ccccc1 (stereo unspecified)	99	i	i	5	0	113	.	.	.	.
Cc1cc(C)cc(-n2c(C)cc(/C=N/NC(=O)CSc3ncccn3)c2C)c1	89	i	25*	1	-6	90	i	i	-0.89	3
CC(C)C(=O)N1CCN(c2nc(-c3ccc(Cl)cc3)cs2)CC1	102	i	25*	0	0	94	34%*	i	-1.1	-12
CC1C(=O)Nc2ccccc2N1C(=O)C1CC1 (stereo unspecified)	83	i	25*	0	-13	89	i	i	-0.91	-14
O=C(Nc1cccc(S(=O)(=O)Nc2ccccc2F)c1)c1ccc2ccccc2n1	.	i	100*	3	.	.	i	i	-0.93	-5
SMILES	MEKK3 PB1 HTS	TMEM16A act	ANO1 block	NTR1 agonist	MEKK2 mut-MEK5	MEKK2 WT-MEK5	TMEM16A reconf	HEK293 Ca mobil	YFP-HEK293 quench	ClC-1 inh
O=S(=O)(Nc1nc2ccccc2s1)c1ccc(Cl)s1	104	i	100*	3	2	99	30%*	i	-0.85	-16
Nc1[nH]c2cc([N+](=O)[O-])ccc2c1-c1ccccn1	103	i	i	-3	-9	97	21%*	i	-0.67	13
O=C(O)CNC(=S)N(Cc1ccccc1)Cc1cccnc1	98	i	i	0	0	100	.	.	.	.
CCOC(=O)c1c(C)n(C)c2ccc(OCC(O)Cn3c(C)nc4ccccc43)cc12 (stereo unspecified)	110	i	100*	9	15	129	i	i	-1.1	-10
COc1cccc2c1C(=O)C=C(C)C2=O	92	i	25*	2	-2	94	i	24%*	-0.97	-8
O=S(=O)(NCc1c(Cl)cccc1Oc1ccccc1)c1ccccc1	90	i	i	5	-20	92	.	.	.	.
CCOc1ccc(CN(C)C(=O)[C@H](Cc2ccccc2)NC(=O)OCc2ccccc2)cc1OC	100	i	25*	1	1	95	i	i	-1.1	-7
Cc1nnsc1NC(=O)OCc1ccc(Cl)cc1Cl	106	i	i	4	6	107	.	.	.	.
N#CC1=C(N)NC(SCC(=O)Nc2ccccc2)=C(C#N)C12CCCC2	115	i	i	1	14	112	.	.	.	.
O=C(Nc1ccc(S(=O)(=O)Nc2ccccn2)cc1)C(F)(F)F	101	i	i	0	0	104	.	.	.	.
O=S(=O)(Nc1ccccc1O)c1ccc(-c2ccccc2)cc1	104	i	100*	5	-3	94	58%*	i	-1.1	-24
